Measurements taken from PubChem BioAssay AID430 (Sanford-Burnham Center for Chemical Genomics, 2006).
The campaign covered roughly 63,000 compounds. About 1,100 (1.7%) were called active. Many of the other results were omitted from the sample, so actives are more common in it than they were. Potency and affinity values are given separately. A number with no mark means an inactive call. Rule as the data show it: active = cytotoxicity above about 50%; inactive = the rest.

Assay: cytotoxicity in HPDE-C7 cells, cell-based, fluorescence, HTS (AID 430);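 also: cells exposed to compound for 48 hours before viability readout; 0% = vehicle and 100% = reference cytotoxic drug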
Details: HPDE-C7 pancreatic duct cells viability, at 10 µM, active compounds read high

| SMILES | cytotoxicity |
| --- | --- |
| O=C(O)CCC(=O)Nc1ccc(C(=O)OC2CCCCC2)cc1 | -4.7% |
| COCC(C)NC(=O)c1cc(-c2ccc(OC)c(OC)c2)on1 (stereo unspecified) | -3% |
| Cc1c(Br)c(C(F)(F)F)nn1CC(=O)NCC1CCCO1 (stereo unspecified) | -17.2% |
| Cn1cc(/C=N/n2cnc3scc(-c4ccc(Cl)cc4)c3c2=O)c2ccccc21 | 89.3% (active) |
| Cc1c(NC(=O)Nc2cccc(Cl)c2)c(=O)n(-c2ccccc2)n1C | -2.1% |
| CCNC(=O)N1c2ccc(OC)cc2C(C)=CC1(C)C | 3.2% |
| O=C(CC1Oc2ccccc2NC1=O)NCCCN1CCN(C2CCCCC2)CC1 (stereo unspecified) | 2.6% |
| CN1CCN(C2=Nc3ccccc3Oc3ccc(Cl)cc32)CC1 | 10.6% |
| CCC(=O)Nc1cc(-c2nn(C)c(=O)c3ccccc23)ccc1N1CCCCC1 | 5.4% |
| COCCNC(=O)c1c(N)n(-c2cccc(C)c2)c2nc3ccccc3nc12 | 9.2% |
| Cc1cccc(N2C(=O)SC(N(C)c3ccccc3)C2=O)c1 (stereo unspecified) | -8.6% |
| C=C(C)COc1ccc(-c2[nH]ncc2Oc2ccccc2OCC)c(O)c1 | 86% (active) |
| CCOC(=O)COc1cccc2c(=O)n(CC(=O)N3CCc4ccccc43)ccc12 | -7.9% |
| Nc1nnc(-c2ccco2)s1 | -4.3% |
| COc1ccc(-n2c(Cc3cccn3C)nnc2SCC(=O)Nc2nccs2)cc1 | 5.7% |
| COc1ccc(S(=O)(=O)n2nc(OC(=O)c3ccc(C)cc3)cc2N)cc1 | -9.2% |
| CCCn1c(NC(=O)c2ccc(C)cc2)nc2ccccc21 | -34.1% |
| Cc1c(C(=O)OCc2ccccc2)[nH]c2c1C(=O)CC(c1ccco1)C2 (stereo unspecified) | 65.7% (active) |
| O=c1[nH]c(CN2CCc3ccccc3C2)nc2ccccc12 | 3.3% |
| CCCCS(=O)CC(COc1ccc(Cl)cc1)OC(=O)c1ccccc1 (stereo unspecified) | -8.9% |
| Cc1noc(C)c1S(=O)(=O)NC1CCN(Cc2ccccc2)CC1 | 1.4% |
| COc1ccc(C2C3=C(CC(C)(C)CC3=O)Nc3n[nH]c(C)c32)cc1 (stereo unspecified) | -9.3% |
| COC(=O)Nc1ccc(NC(C)=O)cc1 | -16% |
| Cc1nn(C)c(C)c1S(=O)(=O)N1CCCC(C(=O)NCC2COc3ccccc3O2)C1 (stereo unspecified) | -4% |

| SMILES | cytotoxicity |
| --- | --- |
| CCC(C)(C)n1nnnc1C(c1ccccc1F)N1CCC(C(N)=O)CC1 (stereo unspecified) | 56.3% (active) |
| Cc1cc(C)c2c(=O)n(CC(=O)NCCCN3CCOCC3)sc2n1 | 6.4% |
| CCOC(=O)CNC(=O)C(Cc1ccccc1)NS(=O)(=O)c1cccs1 (stereo unspecified) | 2.5% |
| Cn1c(NCc2ccccc2)nc2c1c(=O)n(Cc1ccccc1)c(=O)n2C | 5.6% |
| Cc1cc(C(=O)NCC2CCCO2)n(-c2ccccc2)n1 (stereo unspecified) | 0.2% |
| CCOC(=O)N1CCN(C(=O)c2cccc(OC)c2OC)CC1 | 6.7% |
| Cc1cccc2sc(NC(=O)CN(C)S(=O)(=O)c3cccs3)nc12 | 14.9% |
| CCOC(=O)c1ccc(NC(=O)c2cc(S(=O)(=O)N3CCOCC3)ccc2O)cc1 | 3.3% |
| Cc1ccc(Cl)cc1NC(=O)CC(O)(C(F)(F)F)C(F)(F)F | 51.2% (active) |
| CCOCCCNC(=O)N[C@@H](Cc1ccccc1)C(=O)OC | 0.6% |
| COc1ccc(CCN2C(=O)c3[nH]nc(-c4ccccc4O)c3C2c2ccccc2)cc1OC (stereo unspecified) | 54.9% (active) |
| COc1ccc(CCn2c(N)c(C(=O)NCc3ccco3)c3nc4ccccc4nc32)cc1OC | 32.4% |
| N#CC1=C(N)S[C@H](C(=O)C23CC4CC(CC(C4)C2)C3)[C@H]1c1ccncc1 | -14.7% |
| O=C(c1ccc2ccccc2c1)N1CCN(c2ccc(O)cc2)CC1 | 50.3% (active) |
| COc1cccc(-c2nnc(NC(=O)c3ccc(S(=O)(=O)N4CC(C)OC(C)C4)cc3)o2)c1 (stereo unspecified) | -5.9% |
| Cc1nc(N)c(C#N)c(-c2ccccc2)c1C | 13.3% |
| CCC1Sc2ccccc2N(CC(=O)NCCC(C)C)C1=O (stereo unspecified) | -14.5% |
| CN1CCN(C2=NC3(CCCC3)C(C#N)C(=O)N2)CC1 (stereo unspecified) | 23.5% |
| CCOCCOC(=O)c1[nH]c2c(c1C)C(=O)CC(c1ccc(N(C)C)cc1)C2 (stereo unspecified) | -3.3% |
| c1ccc2c(c1)nc(N1CCOCC1)c1c3ccccc3[nH]c21 | -21.6% |
| CC1(N2CCOCC2)CC2(O)C(=[N+]1[O-])CCc1nonc12 (stereo unspecified) | 12.8% |
| O=C(COc1ccc(-c2nnco2)cc1)N1CCN(S(=O)(=O)c2ccc3ccccc3c2)CC1 | -10.1% |
| Cc1nc(SCC(=O)N2CCN(c3ccccc3)CC2)c2oc3ccccc3c2n1 | 48.5% |
| Cn1nnnc1SCC(=O)NCCc1ccc(Cl)cc1 | -8.2% |

| SMILES | cytotoxicity |
| --- | --- |
| CC1(C)CC(=O)C2=C(C1)NC(SCC(=O)Nc1ccccc1)=C(C#N)C21CCCCC1 | -19.2% |
| CCCc1nc(SCC(=O)N2CCCc3ccccc32)c2c(=O)n(C)c(=O)n(C)c2n1 | 77% (active) |
| COc1ccc(CC(=O)Nc2ccc(-c3noc(-c4cc(OC)c(OC)c(OC)c4)n3)cc2)cc1 | -2.7% |
| CCSC1=C(C#N)C2(CCCCC2)C(C#N)=C(N)N1 | -4.6% |
| CC1=CC(C)(C)N2C(=O)C3(C(C#N)=C(N)Oc4cc(C)oc(=O)c43)c3cccc1c32 (stereo unspecified) | 1.3% |
| COc1ccccc1C(=O)N1CCN(c2cccc(Cl)c2)CC1 | -13% |
| Cc1c(C)n(CC(O)CN2CCOCC2)c2ccccc12 (stereo unspecified) | -0.4% |
| Cc1ccc(S(=O)(=O)N(C)CC(=O)N2CCN(c3ccccn3)CC2)cc1 | 6.4% |
| O=C(NCc1ccc(F)cc1)c1ccc(CS(=O)(=O)Cc2ccccc2F)o1 | -13.3% |
| Cc1noc(C)c1CSCC(=O)OCC(=O)Nc1sccc1C#N | 6.1% |
| CCOc1ccccc1Nc1nnc(SCc2ccc(C(=O)OC)o2)s1 | 58% (active) |
| CC(NS(=O)(=O)c1ccc(Br)cc1)C(c1cccs1)N1CCN(C)CC1 (stereo unspecified) | -8.4% |
| Cc1ccc(-c2csc3nnc(SCC(=O)N4CCN(Cc5ccccc5)CC4)n23)cc1 | 4.7% |
| CC(=O)N1CCc2cc(S(=O)(=O)NCCN3CCC(C)CC3)ccc21 | 2.7% |
| Cc1oc(C(=O)O)cc1CSc1nnc(-c2ccccc2)n1C | -2.3% |
| COCc1nc(-c2cc(OC)c(OC)c(OC)c2)no1 | -19% |
| Cc1cnc(C(=O)Nc2ccc(N3CCOCC3)cc2)cn1 | 1.3% |
| CCc1ccc(CCC(=O)Nc2sc3c(c2C#N)CCCC3)o1 | 72% (active) |
| CCn1c(=O)cc(OCC(=O)N2CCCC2)c2ccccc21 | -3% |
| CCOC(=O)N1CCN(S(=O)(=O)c2ccc(C(=O)Nc3nc4ccc(F)cc4s3)cc2)CC1 | -8% |
| Cc1ccc(C2(C(F)(F)F)NC(=O)N3CCN=C3S2)cc1 (stereo unspecified) | 81.6% (active) |
| O=C(CSc1nnc(-c2ccco2)c(-c2ccco2)n1)Nc1ccccc1 | 9.9% |
| CC12C=CC3(O1)C(C(=O)N(c1cccnc1)C3C(=O)NC1CCCCC1)C2C(=O)Nc1ccccc1 (stereo unspecified) | -6.3% |
| O=C(Nc1ccccc1N1CCCC1)c1ccc(Br)o1 | 1.2% |

| SMILES | cytotoxicity |
| --- | --- |
| CN1CCN(c2nc(-c3cccs3)cc(C(F)(F)F)n2)CC1 | 1.7% |
| CC(=O)Nc1ccc(NC(=O)c2c(C)nc3ccccn23)cc1 | 6.8% |
| O=C(NCC1CCCO1)c1sc(=S)n2c1[nH]c(=O)c1ccc(C(=O)N3CCCCC3)cc12 (stereo unspecified) | -5.8% |
| N#Cc1c(N)nc2c(c1N)CC(=O)N2c1ccccc1-c1ccccc1 | 0.1% |
| Cc1ccc(S(=O)(=O)N(C)c2nonc2C)cc1 | 9.7% |
| CCn1c(-c2c[nH]c3ccccc23)n[nH]c1=S | 6.5% |
| COc1ccc(-c2nc(N)nc(C)c2Oc2ccccc2Br)c(O)c1 | 87.7% (active) |
| COc1ccc(CCNC(=O)CN2C(=O)c3ccccc3S2(=O)=O)cc1OC | 0.7% |
| O=C(c1ccco1)N1CCN(Cc2ccc(Cl)cc2)CC1 | -3.7% |
| c1ccc(-c2noc(CN3CCN(c4ccccc4)CC3)n2)cc1 | -1.5% |
| Cc1c(/C=N/n2cnnc2)c2ccccc2n1CCOc1ccccc1 | 67.6% (active) |
| CCC(C)N(C(=O)COC(=O)c1cn(CC)c2nc(C)ccc2c1=O)C1CCS(=O)(=O)C1 (stereo unspecified) | -10.6% |
| CCOc1ccc2[nH]c3c(N4CCN(c5ccccn5)CC4)ncnc3c2c1 | 62.5% (active) |
| CNC(=O)c1ccc(N(Cc2ccccc2)S(C)(=O)=O)cc1 | 2.3% |
| Cc1ccccc1NC(=O)c1ccc(F)c(S(=O)(=O)N2CCN(c3ccccn3)CC2)c1 | -26.8% |
| COc1ccc(-c2c(C#N)c(SCc3c(C)noc3C)nc3c2C(=O)CC(C)(C)C3)cc1 | -11% |
| Nc1nc(-c2ccccc2)cc(N2CCCCC2)n1 | 50.6% (active) |
| COC(=O)c1ccc2c(c1)N(Cc1nc(-c3cccc(Cl)c3)oc1C)C(=O)C1CCCN21 (stereo unspecified) | 40.7% |
| Cc1ccccc1C(=O)N1CCN(c2ccc(NC(=O)c3ccco3)cc2Cl)CC1 | 11.7% |
| CC1CC(C)CN(c2oc(-c3ccccc3Cl)nc2C#N)C1 (stereo unspecified) | 2.5% |
| CC1CN(S(=O)(=O)c2ccc(C(=O)Nc3nnc(-c4ccc5c(c4)CCCC5)o3)cc2)CC(C)O1 (stereo unspecified) | 41.7% |
| Cc1nc(NCc2ccco2)c(C#N)c2c1COC(C)(C)C2 | -17.6% |
| Cc1nc(Sc2nnnn2-c2ccccc2)c(C#N)c(C)c1C | -11.7% |
| OCCSc1nc(-c2cccnc2)nc2ccccc12 | 5.1% |
